KDM5B inh – blocks human KDM5B histone demethylase activity; Potency, µM (highest dose often 57.7 µM), actives largely listed as inhibitors; KDM5B demethylase, FDH-coupled NADH fluorescence (FDH is formaldehyde dehydrogenase); AID 1347165; 220,000 compounds, 2.6% hits; Q9UGL1; note: nearly all actives have a fitted effect of over 70% in size
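Measured: NADH fluorescence change, 30 min, RT. System: KDM5BΔAP 200 nM final, H3K4me3 peptide, α-KG, Fe(II), ascorbate, NAD⁺ plus FDH, pH 7.5 HEPES. Compounds: titrated, 10 min pre-incubation with enzyme.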
IP6K1 inh – blocks human inositol hexakisphosphate kinase 1; IP6K1 kinase, ADP-Glo luminescence, 2 h; hits give low values; activity change, % (series mostly up to about 58 µM); 140,000 compounds, 0.81% hits; AID 1645851; in the data active = activity change below about -25%
Target sequence (Q92551 whole entry, looked up): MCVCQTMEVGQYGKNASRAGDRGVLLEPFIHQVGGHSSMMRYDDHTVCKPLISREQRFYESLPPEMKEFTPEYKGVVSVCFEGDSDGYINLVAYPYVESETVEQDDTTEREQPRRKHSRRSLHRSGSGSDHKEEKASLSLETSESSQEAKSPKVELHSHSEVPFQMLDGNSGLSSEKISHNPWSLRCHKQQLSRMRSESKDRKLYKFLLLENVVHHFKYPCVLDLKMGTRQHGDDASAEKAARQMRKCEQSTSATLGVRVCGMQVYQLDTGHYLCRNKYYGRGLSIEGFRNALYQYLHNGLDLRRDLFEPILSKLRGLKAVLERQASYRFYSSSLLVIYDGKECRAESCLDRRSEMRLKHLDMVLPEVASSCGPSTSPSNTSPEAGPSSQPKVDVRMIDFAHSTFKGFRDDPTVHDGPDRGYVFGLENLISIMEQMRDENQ
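ADP-Glo luminescence measures ADP made by human IP6K1 during a 2 h RT reaction with ATP/IP6 (mix at 1.3 mM/130 uM); top library doses 57.5 and 19.1 uM final.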
SNCA expr inhib – SNCA gene expression inhibition | HEK-293 SNCA-luciferase knock-in, luminescence, 24 h | Potency, µM (doses to about 57.2 µM), most hits filed as inhibitors | 140,000 compounds, 0.17% hits | AID 1671194; note: nearly all actives have a fitted effect of over 45% in size
SNCA viab count – reduces viability of HEK-293 SNCA reporter cells; HEK-293-SNCA-luc viability, GF-AFC fluorescence, 24 h; 150,000 compounds, 0.12% hits; Potency, µM (titrated, usually from 57.1 µM), usual class: cytotoxic; note: nearly all actives have a fitted effect of over 30% in size
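HEK-293-SNCA-luc cells (1500/well) plated 24 h, then exposed 24 h to a dilution series; GF-AFC added 30 min at 37C, fluorescence 405/540 nm; normalised to medium-only and DMSO wells, Hill fit.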
Numbers stand for hits; . = inactive; ? = inconclusive; / = no result given. The list is not random: actives were taken first. Their share in the collection is about 2.8%. Unless noted, calls come from the whole dose curve; as a rule, active = well fitted curve in the direction sought with a large enough effect; inconclusive = small, poorly fitted or top-dose-only effect, or another doubt; inactive = no such curve, though single readings can be large; an effect the other way counts as inactive or inconclusive.

SMILES	KDM5B inh	IP6K1 inh	SNCA expr inhib	SNCA viab count
Cn1ncc2c(C(=O)N3CCCC3)cc(-c3ccc([S+](C)(=O)[O-])cc3)nc21	89µM	.	.	.
COCCNc1ccc2nnc(-c3ccc(OC)cn3)n2n1	39.8µM	.	.	.
O=C(O)c1cccc2[nH]ncc12	.	/	/	/
COc1ccccc1C(=O)N1CC(Oc2ccc3c(c2)OCO3)C1	.	.	.	.
CN1C[C@@H](NC(=O)c2ccccn2)C[C@H]1c1nc(-c2ccc3ccccc3c2)no1	?	.	.	.
O=C(c1ccsc1)N1CCc2c(nc3cc[nH]n3c2=O)C1	25µM	.	.	.
CC(C)CNC(=O)c1ccc2c(c1)C1(CCN(C)C1)CN2CC1CC1 (stereo unspecified)	35µM	.	.	.
N#Cc1cccc(-c2ccnc(N[C@H]3CO[C@H]4[C@@H]3OC[C@@H]4NC(=O)C3CCCCC3)n2)c1	35µM	.	.	.
O=C(CC1CCCCC1)NC(Cc1ccccc1)C(=O)N1CCN(c2ccccn2)CC1 (stereo unspecified)	22.4µM	.	?	.
Cc1cn2nc(C(=O)NCc3ccccc3C(F)(F)F)cc2c(N2CCCC2)n1	14µM	.	.	.
CC(C)(C)C(=O)N1CCCN(c2nc3ncccc3o2)CC1	35µM	.	.	.
CNc1cc(C2CC(NS(=O)(=O)c3c(C)noc3C)C2)nc(N)n1 (stereo unspecified)	.	.	.	.
Cc1cc(C(=O)NCC(C)C)c2c(C3CCCN3)noc2n1 (stereo unspecified)	.	.	.	.
COc1ccc(C(CC(=O)N2CCCC2)c2ccccc2)cc1 (stereo unspecified)	.	.	.	.
N#Cc1cccc(-c2ccnc(N[C@H]3CO[C@H]4[C@@H]3OC[C@@H]4NC(=O)c3cccs3)n2)c1	32µM	.	.	.
O=C(NC[C@H]1OC[C@@H](NC2CCC(F)(F)CC2)[C@@H]1O)c1ccncc1	.	.	.	.
COC[C@H]1CCCN1C(=O)C[C@@H]1O[C@H](CNS(=O)(=O)c2ccccc2)[C@@H](O)[C@H]1O	?	.	.	.
O=C(C1CCCN(c2nc3ncccc3o2)C1)N1CCCC1 (stereo unspecified)	25µM	.	.	.
O=C1Cc2cc(S(=O)(=O)NCc3ccco3)cc3c2N1CCC3	.	/	/	/
CC1(COc2cccnc2)COc2ccc(C(=O)NCCc3ccccc3)cc2N1 (stereo unspecified)	35µM	.	.	.
CCOc1ccccc1NC(=O)N1CCC2(CC1)CC(N1CCN(C(C)C)CC1)CCO2 (stereo unspecified)	.	.	.	.
O=C(c1ccc2nc(-c3ccc(F)cc3)cn2c1)N1CCC(F)CC1	28µM	.	.	.
COc1ccc(-c2cc3c(=O)n(CCNC(=O)Cc4ccsc4)ccn3n2)cc1	28µM	.	.	?
COc1ccc(C(=O)Nc2ccc(-c3noc([C@@H]4CCCN4C)n3)cn2)cc1	.	.	.	.
CC(C)(C)CC(=O)NC[C@H]1OC[C@@H](N(Cc2ccccc2)Cc2ccccc2)[C@@H]1O	.	.	.	.
SMILES	KDM5B inh	IP6K1 inh	SNCA expr inhib	SNCA viab count
Cc1ccc(S(=O)(=O)NC[C@H]2O[C@@H](CC(=O)N3CCN(c4ccccn4)CC3)[C@H](O)[C@@H]2O)cc1	28µM	.	.	.
Cc1ncccc1C(=O)N[C@@H]1CN(c2ncccn2)C[C@H]1CO	20µM	.	.	.
Cc1nnc(CSc2nnc(Nc3ccccc3C)s2)o1	.	/	/	/
O=C(c1ccco1)N1CCCC(c2nn[nH]n2)C1 (stereo unspecified)	22µM	.	.	.
Cc1cn2nc(C(=O)NCc3ccccc3C(F)(F)F)cc2c(N2CCSCC2)n1	?	.	.	.
CC(C)C(=O)Nc1ccc2[nH]cc(C(C(=O)O)N3CCC(Cc4ccccc4)CC3)c2c1 (stereo unspecified)	.	/	/	/
CCOC(=O)c1ccc(N2C(=O)c3n[nH]c(-c4cccs4)c3C2c2ccc(Cl)cc2Cl)cc1 (stereo unspecified)	.	.	?	22.4µM
C=CCCC(CN1CCCOCC1)Oc1ccc2cccc(OC)c2n1 (stereo unspecified)	31.6µM	.	.	.
CCOc1ccccc1NC(=O)N1CCC(Cc2noc(C3CCOCC3)n2)C1 (stereo unspecified)	.	.	.	.
O=C(NC1CC1)c1ccc2nnc(-c3ccc(Cl)cc3)n2c1	50µM	.	.	.
c1ccc(-c2noc(-c3cncnc3NCC3CCCCC3)n2)cc1	28µM	.	.	.
CCc1noc(-c2ccn3c(CNC(=O)CCc4ccc(OC)cc4)nnc3c2)n1	?	.	.	.
CCN(Cc1ccncc1)C(=O)c1cc(-c2cnc(C)nc2)nc2c(C)cccc12	?	.	.	.
Oc1ccccc1CN1CCC[C@H]1c1nc(-c2ccc(N3CCOCC3)nc2)no1	35µM	.	.	.
O=C(CCC1CCCC1)NCc1nnc2cc(-c3nc(C4CC4)no3)ccn12	11µM	.	.	.
Cc1ccc(-c2ccccc2CN2CCC(C(=O)N3CCN(c4ncccn4)CC3)CC2)cc1Cl	/	.	?	.
COc1cccc(CN2CCC3(CC2)CN(c2ncccn2)CC3CO)n1 (stereo unspecified)	22µM	.	.	.
CC(=O)Nc1ccc(C(=O)N2CCC3(CC2)CC(N[S+](C)(=O)[O-])c2ccccc23)cc1 (stereo unspecified)	.	.	.	.
COc1cc(C)c(Cl)cc1S(=O)(=O)N1CCC(C(N)=O)CC1	.	/	/	/
Cc1ccc(-c2ccc3nnc(CNC(=O)c4ccc[nH]4)n3n2)cc1C	.	.	.	.
Cn1ccnc1-c1ccc(N2CC[C@@]3(O)CCN(S(C)(=O)=O)C[C@H]3C2)nn1	32µM	.	.	.
Cn1ncc2c(C(=O)NCc3ccc(F)cc3)cc(-c3ccc([S+](C)(=O)[O-])cc3)nc21	50µM	.	?	.
COc1ccc(-c2nc(Cn3c(-c4cccc(Cl)c4)nc(C)c(CCO)c3=O)c(C)o2)cc1	28µM	.	.	.
CCOc1ccccc1NC(=O)c1cc2cc(OC)ccc2n1C	.	/	/	/
COc1cccc(C(=O)N[C@@H]2CN(c3ccccn3)C[C@H]2CN(C)C)c1	28.2µM	.	.	.
SMILES	KDM5B inh	IP6K1 inh	SNCA expr inhib	SNCA viab count
CC(C)n1nc(OC(C)(C)C(=O)NC2CC2)c2cc(CN3CCOCC3)ccc21	31.6µM	.	.	.
CC(NC(=O)CCC(=O)c1ccc(F)cc1)C(=O)N1CCN(c2ccccn2)CC1 (stereo unspecified)	?	.	.	.
CCC(C)NC(=O)C1CCCN1Cc1cccc(-c2ccc(C)c(Cl)c2)c1 (stereo unspecified)	/	.	/	/
Cc1cccc(C(=O)N2CCCCCC2c2nc(-c3cccnc3)no2)c1 (stereo unspecified)	.	.	.	.
O=C(c1cnc2ccccn2c1=O)N1CC(=O)N(C2CCCCC2)CC(OCc2ccccc2)C1 (stereo unspecified)	32µM	.	.	.
O=C(CCC[C@@H]1[C@H]2CCCN3CCC[C@@H](CN1Cc1ccccc1)[C@@H]23)NCCCn1cccn1	22µM	.	.	.
COc1ccc(-c2nnc([C@H]3CCN(Cc4ncc[nH]4)C3)o2)cc1	35µM	.	.	.
